Some of the results follow. The hit rate among all sequences tested is not known here.
Molecular target: furin, P09958
Assay: furin cleavage Z-score vs untreated control; higher = more cleavage, active = 3.5 or more, inactive = 1 or less, 8 variable residues between constant flanks
Method in brief: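 The cleavage Z-score is the log read count relative to furin-free reactions, lowess-adjusted and scaled by median absolute deviation. Counts came from sequencing DNA released from bead-bound 8-mer peptide–cDNA fusions after digestion with purified furin for 7.5, 15 or 30 min.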
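Also: purified furin at 1:10 enzyme:substrate in 50 mM HEPES pH 7.5.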

Sequence of furin, P09958 (P09958 whole entry): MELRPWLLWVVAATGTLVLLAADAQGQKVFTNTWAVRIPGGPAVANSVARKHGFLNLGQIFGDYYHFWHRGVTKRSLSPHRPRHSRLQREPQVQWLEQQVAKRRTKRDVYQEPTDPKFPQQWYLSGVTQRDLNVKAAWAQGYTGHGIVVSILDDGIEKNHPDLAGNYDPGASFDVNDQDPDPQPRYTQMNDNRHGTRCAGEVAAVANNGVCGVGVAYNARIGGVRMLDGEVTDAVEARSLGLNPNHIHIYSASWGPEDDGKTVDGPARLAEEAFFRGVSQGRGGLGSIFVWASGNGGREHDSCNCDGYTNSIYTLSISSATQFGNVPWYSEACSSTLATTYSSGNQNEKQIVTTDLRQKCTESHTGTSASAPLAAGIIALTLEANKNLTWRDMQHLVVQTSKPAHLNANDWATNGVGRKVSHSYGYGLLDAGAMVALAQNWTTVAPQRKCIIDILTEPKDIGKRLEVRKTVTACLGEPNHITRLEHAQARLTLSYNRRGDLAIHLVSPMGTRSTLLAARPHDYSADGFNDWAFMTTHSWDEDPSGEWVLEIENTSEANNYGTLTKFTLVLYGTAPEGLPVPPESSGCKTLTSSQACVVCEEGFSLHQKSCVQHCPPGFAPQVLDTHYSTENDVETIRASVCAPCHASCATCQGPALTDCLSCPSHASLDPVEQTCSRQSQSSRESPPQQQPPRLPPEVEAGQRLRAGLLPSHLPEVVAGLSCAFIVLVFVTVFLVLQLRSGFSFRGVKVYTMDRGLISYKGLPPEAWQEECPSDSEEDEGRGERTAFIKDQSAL

| Sequence | furin cleavage Z-score (7.5 min) | furin cleavage Z-score (15 min) | furin cleavage Z-score (30 min) |
| --- | --- | --- | --- |
| CAQTRGLLGCAGNASASA [HC678] | 0.117 (inactive) | -0.157 (inactive) | -0.705 (inactive) |
| CASMLTDPSHAGNASASA [HC1247] | 0.787 (inactive) | 1.14 | 0.981 (inactive) |
| CARFKRSAQFAGNASASA [FS-2663] | 9.02 (active) | 10 (active) | 9.39 (active) |
| CARKKRLISYAGNASASA [FS-2965] | 0.348 (inactive) | 3.83 (active) | 6.5 (active) |
| CARKKRKIKEAGNASASA [FS-3191] | -0.575 (inactive) | -0.156 (inactive) | 2.36 |
| CARKKRKAAPAGNASASA [FS-2267] | 5.91 (active) | 5.87 (active) | 5.5 (active) |
| CARKKRMAKYAGNASASA [FS-2966] | 5.67 (active) | 7.97 (active) | 8.42 (active) |
| CADFERSRAFAGNASASA [FS-1845] | -0.875 (inactive) | -0.501 (inactive) | -0.616 (inactive) |
| CARKKRKPEEAGNASASA [FS-3192] | 0.523 (inactive) | 1.22 | 1.86 |
| CARHWTTQGCAGNASASA [HC309] | 0.306 (inactive) | -0.845 (inactive) | 0.176 (inactive) |
| CAMEECFQHLAGNASASA [HC26] | 0.765 (inactive) | 1.72 | 1.22 |
| CAILAGYGAGAGNASASA [HC1086] | -0.899 (inactive) | -0.697 (inactive) | -0.69 (inactive) |
| CARKKRQVPYAGNASASA [FS-2269] | 7.32 (active) | 7.2 (active) | 5.84 (active) |
| CARKSRPNASAGNASASA [FS-2981] | 0.905 (inactive) | -0.37 (inactive) | -0.749 (inactive) |
| CARKSRSKSKAGNASASA [FS-3195] | 1.71 | 0.576 (inactive) | 0.352 (inactive) |
| CARKSRSPHNAGNASASA [FS-3224] | 7.07 (active) | 8.27 (active) | 8.28 (active) |
| CARKKRSEYYAGNASASA [FS-1957] | 5.84 (active) | 8.3 (active) | 8.52 (active) |
| CARKKRSQTYAGNASASA [FS-1958] | 8.08 (active) | 10.2 (active) | 9.02 (active) |
| CASVFLVGQLAGNASASA [HC302] | -1.01 (inactive) | 0.196 (inactive) | -1.15 (inactive) |
| CAGDEVDGAGAGNASASA [CS5] | -1.72 (inactive) | -1.16 (inactive) | -2.65 (inactive) |
| CATTTSSEPAAGNASASA [HC1343] | 0.91 (inactive) | 0.314 (inactive) | 0.501 (inactive) |
| CAVVLCSMSYAGNASASA [HC2025] | -0.0785 (inactive) | 0.317 (inactive) | -1.45 (inactive) |
| CAGSGKSTKVAGNASASA [HC777] | -0.846 (inactive) | -1.25 (inactive) | -0.383 (inactive) |
| CATYGKFLADAGNASASA [HC808] | -0.371 (inactive) | 0.314 (inactive) | -0.318 (inactive) |
| CAKLPLAVMGAGNASASA [HC1461] | -1.04 (inactive) | 0.392 (inactive) | -1.13 (inactive) |
| CAKLGVPPLRAGNASASA [HC1616] | -0.0832 (inactive) | -1.53 (inactive) | 0.294 (inactive) |
| CAQKKRSAQYAGNASASA [FS-2878] | 0.0672 (inactive) | 0.984 (inactive) | 2.02 |
| CARKKRSAQNAGNASASA [FS-2036] | 11.7 (active) | 14 (active) | 8.93 (active) |
| CARKKRISANAGNASASA [FS-1827] | 0.255 (inactive) | 0.21 (inactive) | -0.0863 (inactive) |
